# In PubChem BioAssay (NCI):
# The panel holds about 83,000 compounds, 20% with a hit somewhere; the sample as a whole holds those more often.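 Values shown are percent growth following 48 h exposure of cells in 96-well plates to a single concentration of compound; below 10 was considered active.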 A number with no mark means an inactive call. Activity calls are given as the source filed them.
# Key:
# Assay in all cases: NCI-60 one-dose screen, 48 h (100 = growth as untreated, 0 = no growth, -100 = all killed)
# Settings in all cases: 10 µM unless noted
# DU-145 prostate = tested on: DU-145 prostate
# K-562 leukemia = tested on: K-562 leukemia
# MALME-3M melanoma = tested on: MALME-3M melanoma
# MDA-MB-231 breast = tested on: MDA-MB-231 breast
# RXF 393 renal = tested on: RXF 393 renal
# SF-268 CNS = tested on: SF-268 CNS
# SF-539 CNS = tested on: SF-539 CNS
# M14 melanoma = tested on: M14 melanoma
# HCT-15 colon = tested on: HCT-15 colon
# HT29 colon = tested on: HT29 colon
# SNB-75 CNS = tested on: SNB-75 CNS
# SNB-19 CNS = tested on: SNB-19 CNS
# PC-3 prostate = tested on: PC-3 prostate
# SK-MEL-5 melanoma = tested on: SK-MEL-5 melanoma
# UACC-62 melanoma = tested on: UACC-62 melanoma
# LOX IMVI melanoma = tested on: LOX IMVI melanoma
# SF-295 CNS = tested on: SF-295 CNS
# UACC-257 melanoma = tested on: UACC-257 melanoma
# U251 CNS = tested on: U251 CNS
# SK-MEL-28 melanoma = tested on: SK-MEL-28 melanoma
Compound,growth (DU-145 prostate) [%],growth (K-562 leukemia),growth (MALME-3M melanoma),growth (MDA-MB-231 breast) [%],growth (RXF 393 renal),growth (SF-268 CNS) [%],growth (SF-539 CNS) [%],growth (M14 melanoma),growth (HCT-15 colon) [%],growth (HT29 colon),growth (SNB-75 CNS),growth (SNB-19 CNS) [%],growth (PC-3 prostate),growth (SK-MEL-5 melanoma),growth (UACC-62 melanoma),growth (LOX IMVI melanoma),growth (SF-295 CNS),growth (UACC-257 melanoma),growth (U251 CNS) [%],growth (SK-MEL-28 melanoma)
O=c1c2cccc3c(Nc4ccccn4)ccc(c32)c2nc3ccccc3n12,91.8,46.5%,86.3%,70.6,108%,87.2,85.7,91%,59.2,64.6%,78.6%,89.9,64%,51.8%,64.3%,69.6%,–,–,–,–
N=c1c2ccccc2nc2n1CCCCC2,118,121%,107%,110,110%,106,–,108%,110,110%,99.7%,–,116%,100%,106%,106%,109%,110%,101,103%
CC1=C(NCCN2CCCC2)C(=O)c2c(OCc3cccc(Cl)c3)cccc2C1=O,89.9,30.8%,53%,62.8,73.8%,72.8,–,-72.6% (active),57.1,26.1%,75.1%,–,–,67.1%,93.7%,36.1%,56.9%,-42.4% (active),61.7,-8.01% (active)
CCCCNc1ccc2c3c1cccc3c(=O)n1c3ccccc3nc21,99.4,78.8%,89.3%,79.8,104%,101,103,93.1%,76.2,80.4%,73.4%,101,85.5%,75.5%,85.9%,75.9%,–,–,–,103%
COc1ccc(/C=C2\N=C3SC=C(N)N3C2=O)cc1,26.5,5.29% (active),-15.3% (active),42.5,-21.2% (active),37.3,26.7,24.8%,20.7,9.12% (active),25.2%,53.8,20.6%,4.65% (active),23%,-47.5% (active),–,–,–,43.7%
NC(=S)N/N=C/c1cc(-c2cccc(N)c2)ccn1,28.1,14.9%,15.6%,57.6,34.5%,21.2,–,1.75% (active),23.8,34.8%,35.1%,–,58.8%,8.97% (active),-2.21% (active),15.6%,9.47% (active),29.3%,16.1,52.1%
O=C1c2ccccc2-c2nccc3cc(Cl)nc1c23,37.3,-6.02% (active),-65.6% (active),78.7,-43.1% (active),24.6,–,-63.4% (active),17.6,14.3%,65.1%,–,8.78% (active),-89% (active),27.7%,-22.5% (active),53.2%,58.6%,32.8,55.8%
CCOC(=O)C12CCCC1=CC(=O)CC2 (configuration not stated),116,89%,108%,111,113%,103,–,112%,106,131%,89.1%,–,94.8%,103%,102%,100%,115%,94.4%,105,106%
Cc1sc2nc3[nH]/c(=C\c4ccc(Cl)cc4)c(=O)n3c(=O)c2c1C,109,101%,102%,111,99.5%,102,103,103%,96.5,96.1%,89.6%,101,97.3%,99.4%,99.2%,103%,–,–,–,99.8%
COc1cc2c(cc1O)CCc1cc(O)cc(OC)c1-2,109,99.2%,96.5%,83.1,103%,93.8,–,94.6%,90.7,95.6%,91.9%,–,93.6%,98.5%,87.2%,93.5%,103%,95.3%,91.3,100%
COc1ccc(/C=C2\N=C3Sc4cc(Cl)ccc4C(=O)N3C2=O)cc1,110,94.1%,101%,100,106%,106,98.7,99.6%,102,104%,76.8%,101,85.5%,99.8%,98%,98.8%,–,–,–,103%
CCN(CC)C12CCCCC1(C)C(C#N)(C#N)C(C#N)=C(N)O2 (configuration not stated),107,95.5%,92.3%,108,144%,99.6,–,102%,106,101%,92.1%,–,115%,116%,90.8%,98.9%,98%,114%,103,99.3%
Cc1nc2nc(N)nc(N)c2nc1C,110,100%,99.9%,94,105%,98.5,–,90.9%,98.6,102%,93.2%,–,92.7%,101%,91.1%,101%,90.5%,96.2%,99.5,109%
O=C1Nc2ccccc2C12CC(c1ccc(Cl)cc1)=NN2 (configuration not stated),115,94.5%,105%,89.8,99.4%,106,99.2,98.7%,97.7,97.1%,76%,90.9,–,92.4%,95%,99.5%,–,–,–,97.7%
CN1CCCCC1CCN1c2ccccc2Sc2ccc(Cl)cc21 (configuration not stated),67,7.99% (active),83.2%,65.9,–,65.8,90.9,45.2%,49.3,31.4%,7.16% (active),97,59.5%,55.7%,77.9%,68.1%,76.6%,67.4%,–,75%
CCCCCCCCCCCCS(=O)CC(C)O (configuration not stated),126,103%,116%,104,–,139,97.2,107%,104,110%,78.3%,98.6,99.3%,103%,92.6%,111%,100%,94.7%,–,102%
O=C1Nc2ccc(Br)cc2C12CC(c1ccccc1)=NN2 (configuration not stated),69.9,23.8%,37.9%,50.6,61.4%,58.7,32.9,28.2%,32.7,12.1%,28.1%,69.1,–,23.9%,48.2%,–,–,–,–,56.2%
c1c2c(cc3c1OCO3)Cc1cc3c(cc1Cc1cc4c(cc1C2)OCO4)OCO3,121,117%,116%,116,–,111,97.9,104%,103,108%,73%,106,99.8%,108%,108%,95.8%,95.8%,84.6%,–,103%
